Experimental data taken from PubChem BioAssay (NCI).
Where “and” joins values, the source holds several entries; their conditions need not be identical. Identical values can stand only once. Compounds without any hit were thinned out: in the full panel of roughly 83,000, 20% have a hit.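 Cells were grown in 96-well plates and exposed to the test compound at a single concentration for 48 hours; results are reported as percent growth, with values below 10 considered active.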 Calls of active or inactive are those of the source.

system: OVCAR-3 ovarian; experiment: NCI-60 one-dose screen, 48 h (100 = growth as untreated, 0 = no growth, -100 = all killed); conditions: 10 µM unless noted

Structure (SMILES) | growth
CC12OC(CC(O)C1O)n1c3ccccc3c3c4c(c5c6ccccc6n2c5c31)C(=O)N(CCN1CCOCC1)C4=O (centres undefined) | 20.8% (inactive)
Cc1c(O)c(O)cc2c3c(oc12)CC(c1ccc2c(c1)OCO2)CC3=O (centres undefined) | 86.4% (inactive)
N#CC1=C(N)Oc2c(sc3c(Br)cccc23)C1c1ccccn1 (centres undefined) | 14.3% (inactive)
COc1cc2nc3cc([N+](=O)[O-])ccc3c(NCCNCC(C)(C)O)c2cc1OC | -31.2% (active)
CCOc1ccccc1NC(=O)c1cc2ccccc2cc1O | 18.2% (inactive)

system: HS 578T breast; experiment: as above; conditions: 10 µM unless noted

Structure (SMILES) | growth
CN1CCN(CCCN2c3ccccc3Sc3ccc(Cl)cc32)CC1 | 66.8% (inactive) and 60.3% (inactive)
O=C(c1cccc(Br)c1)N1CCN(c2ccnc3cc(Cl)ccc23)CC1 | 112% (inactive)
N#CSc1c[nH]c2ccc(/C=C/C(=O)/C=C(/C=C/c3ccc4[nH]cc(SC#N)c4c3)OB(F)F)cc12 | 26.8% (inactive)
COc1cc(Nc2nc3ccccc3cc2C(=O)Nc2ccc(F)c(F)c2)cc(OC)c1OC | 61.2% (inactive)
CCOC(=O)CC1CSC(c2cccc(Cl)c2)=N1 (centres undefined) | 102% (inactive)
CC/C=C\C/C=C\C[C@H](O)C/C=C1/C(=O)C=C[C@@H]1C/C=C\CCCC(=O)OC | 32.6% (inactive)
CCCCCCNC(=O)Oc1ccc(/C(=C(/CC)Cc2ccccc2)c2ccc(OCCCN(C)C)cc2)cc1 | 86.3% (inactive)
NC(N)=NC(N)=NCCCc1ccco1 | 109% (inactive)
O=C(N=Nc1c(O)[nH]c2ccccc12)Nc1ccccc1Cl | 89.4% (inactive)
O=C(N/N=C/c1ccc(O)cc1O)c1cccc(Nc2ccnc(C(F)(F)F)c2)c1 | 44.8% (inactive)
O=C(Nc1ccc2ccccc2c1)c1cc2ccccc2cc1O | 105% (inactive)
Cc1ccc(-c2nc3nc(-c4ccccc4)nc(N4CCN(S(=O)(=O)c5ccccc5)CC4)c3o2)cc1 | 43.1% (inactive)
Cn1cc(C2=C(c3cccc4ccccc34)C(=O)NC2=O)c2cc(Br)ccc21 | 82% (inactive)
CC[C@@H]1NC(=O)[C@H]([C@H](O)[C@H](C)C/C=C/c2ccc(CN3C(=O)C(C)=C(C)C3=O)cc2)N(C)C(=O)[C@H](C(C)C)N(C)C(=O)[C@H](CC(C)C)N(C)C(=O)[C@H](CC(C)C)N(C)C(=O)[C@@H](C)NC(=O)[C@H](C)NC(=O)[C@H](CC(C)C)N(C)C(=O)[C@H](C(C)C)NC(=O)[C@H](CC(C)C)N(C)C(=O)CN(C)C1=O | 83.9% (inactive)
O=C1/C(=C/c2ccc(F)c(F)c2)CN(C(=O)C(Cl)Cl)C/C1=C\c1ccc(F)c(F)c1 | -38.5% (active)
O=C1C(c2c[nH]c3ccccc23)=C(c2coc3cc(Br)ccc23)C(=O)N1O | 94.5% (inactive)
CC1=CC(C)(C)NC(=S)N1c1ccc(Cl)cc1 | 102% (inactive) and 113% (inactive)
O=C1/C(=C/c2ccccc2)CN(C(=O)C(Cl)Cl)C/C1=C\c1ccccc1 | 4.17% (active)
CC(=O)N1N=C(c2ccc(Nc3nc(Nc4ccc(F)cc4)nc(Nc4ccc(Cl)cc4)n3)cc2)CC1c1ccc(N(C)C)cc1 (centres undefined) | 24.6% (inactive)
CCCN1C(=O)/C(=c2\sc3n(c2=O)NC2C(N=3)N(CC)C(=O)N2CC)c2ccccc21 (centres undefined) | 27.8% (inactive)

Structure (SMILES) | growth
CONC1=Nc2cc(NC(N)=NCc3ccccc3)c(N(C)C3CCCCC3)cc2OC1 | 71.4% (inactive)
Cc1c(CC(=O)OCCO)cc(-c2ccc(Cl)cc2)n1-c1ccccc1 | 106% (inactive)
COc1cc(/C=C2\CCC/C(=C\c3cc(CN4CCCC4)c(O)c(OC)c3)C2=O)cc(CN2CCCC2)c1O | 63.7% (inactive)
Fc1ccccc1-c1cnn2cc(-c3ccccc3)cnc12 | 93% (inactive)
CC(C)(C)c1cc(NC(=O)Nc2ccc(-c3cn4c(n3)sc3cc(OCCN5CCOCC5)ccc34)cc2)no1 | -2.54% (active)
COc1ccc(/C=N/NC(=O)CN2CCN(c3cc4c(cc3F)c(=O)c(C(=O)O)cn4C3CC3)CC2)cc1O | 96.8% (inactive)
NNCCc1ccccc1 | 116% (inactive) and 94.1% (inactive)
CNC(=O)c1cc(Oc2ccc3nc(NC(=O)Nc4ccc(C(F)(F)F)cc4)sc3c2)ccn1 | 30% (inactive)
CC1=C2[C@@H](CC1)[C@]1(C)O[C@@](C3CC3)(C[C@H]1OC(=O)CO)[C@H]2OC(=O)/C=C/c1ccccc1 | -14.6% (active)
O=C(c1ccc(Nc2nccc(NCCCNc3ccnc4cc(Cl)ccc34)n2)cc1)N1CCCCC1 | 84.8% (inactive)
CCN(CC)CC#CCOC(=O)[C@]1(C)CCC[C@]2(C)c3ccc(C(C)C)cc3CC[C@@H]12 | 90.2% (inactive)
Nc1nc2ccccc2c2c(=O)c3ccc(Cl)cc3sc12 | 89.3% (inactive)
Nc1nc2c(s1)CCc1cn(S(=O)(=O)c3ccccc3)cc1-2 | 86.4% (inactive) and 107% (inactive)
COc1cccc(NC(=O)c2sc3nc(C)c(C(O)c4ccccc4)cc3c2N)c1 (centres undefined) | 14.6% (inactive)
CC12OC(CC(O)C1O)n1c3ccccc3c3c4c(c5c6ccccc6n2c5c31)C(=O)N(CCN1CCOCC1)C4=O (centres undefined) | 23.1% (inactive)
Cc1c(O)c(O)cc2c3c(oc12)CC(c1ccc2c(c1)OCO2)CC3=O (centres undefined) | 92.2% (inactive)
N#CC1=C(N)Oc2c(sc3c(Br)cccc23)C1c1ccccn1 (centres undefined) | 45.5% (inactive)
COc1cc2nc3cc([N+](=O)[O-])ccc3c(NCCNCC(C)(C)O)c2cc1OC | -2.1% (active)
CCOc1ccccc1NC(=O)c1cc2ccccc2cc1O | 51.6% (inactive)
